Test results taken from the supplement of paper PMC3484114.
± gives the standard deviation.

tested on: OVCAR-3-derived ovarian cancer stem-like cells (spheroids); test: cell growth relative to untreated control; higher = more growth (less inhibition); conditions: 2.29 µM; 96 h
How it was run: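 Percent growth was calculated against untreated wells once blanks were subtracted and Grubbs outliers removed. The cells were OVCAR-3 spheroid-derived stem-like cells, trypsinized and plated at 50,000 cells/mL in stem cell medium on ultra-low attachment 96-well plates for a 24 h preincubation. They were then exposed to compounds at 2.29 uM for 96 h at 37°C, 5% CO2, in 4 replicate wells, and viability was measured by TOX8 resazurin fluorescence (ex 560/em 590 nm) after 4 h.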

| SMILES | cell growth [%] |
| --- | --- |
| CCC[CH2][Pb]([Cl])([CH2]CCC)[CH2]CCC | 5.1 ± 5.5 |
| S=C=NCc1ccccc1 | 109 ± 28 |
| COc1cc(C2c3cc4c(cc3C(O)C3COC(=O)C23)OCO4)cc(OC)c1OC (stereo not given) | 31 ± 5.3 |
| [O-][n+]1ccccc1[S-].[O-][n+]1ccccc1[S-].[Zn+2] | 95.8 ± 7.8 |
| CCC(=O)OC1CCn2c1nc1c2C(=O)C(C)=C(N2CC2)C1=O (stereo not given) | 130 ± 34 |
| CO[C@@H](/C(C)=C/C=C/C(C)=C/c1coc(C)n1)[C@@H](C)[C@@H]1C[C@H](O)[C@@]2(C)O[C@@H]2/C=C/[C@@H](C)[C@H]2C[C@H](CC(=O)O2)C[C@@H]2O[C@H]2C(=O)O1 | 40.6 ± 7.4 |
| CC1=C(N2CC2)C(=O)c2nc3n(c2C1=O)CCC3OC(=O)CCl (stereo not given) | 65.2 ± 6.7 |
| CNC(=O)ON(C(C)=O)C(=O)NC | 114 ± 42 |
| COc1ccc(C[C@@H]2NC[C@@H](O)[C@@H]2OC(C)=O)cc1 | 94.2 ± 33 |
| O=[Se](O)O.[Na+] | 112 ± 29 |
| [Cl][Hg][c]1ccc2ccccc2c1 | 62.6 ± 8.8 |
| CC1(C)CC2=NO[Se]3=C2C(=NO3)C1 | 22.1 ± 4.6 |
| COc1cccc2c1C(=O)c1c(O)c3c(c(O)c1C2=O)C[C@@](O)(C(C)=O)C[C@@H]3O[C@H]1C[C@H](N(Cc2ccccc2)Cc2ccccc2)[C@H](O)[C@H](C)O1 | 62.8 ± 11 |
| COC(=O)C1C(O)C(C)C(O)C(C)/C=C\C=C(C)C(=O)Nc2c(C)c(OC(C)=O)c3c(c2O)C(=O)C(C)=C2OCOC(=C23)C(C)=CC(C)(O)C(O)C(C)C1O (stereo not given) | 84.9 ± 18 |
| COc1cc2c(c(OC)c1OC)-c1ccc(OC)c(=O)cc1[C@@H](NC(C)=O)CC2 | 47.9 ± 11 |
